# Counter-ions that a name gives are not always drawn. ± gives the standard deviation of the averaged measurements.
# System: Danio rerio Tg(wt1b:EGFP) embryo, pronephros
# Test: fraction of imaged embryos annotated as normal kidney; higher = less nephrotoxic; extreme values may be limits of the assay
# Settings: 25 µM; exposure: 24-48 hpf
# Outline: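 Dechorionated Tg(wt1b:EGFP) zebrafish embryos were incubated with 25 μM compound in 0.5% DMSO, 5 mM HEPES-buffered E3 and 0.003% PTU from 24 to 48 hpf at 28.5°C. Pronephroi were then imaged by widefield fluorescence, and the fraction of embryos per treatment assigned by hand to the normal-kidney category is given.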
row,SMILES,fraction of imaged embryos annotated as normal kidney
1,CCC(C)(CN(C)C)OC(=O)c1ccccc1 (stereo unspecified) [Amyleine hydrochloride],0.833
2,CCCOc1cc(N)ccc1C(=O)OCCN(CC)CC [Propoxycaine hydrochloride],0.917
3,O=C1CCc2ccc(OCCCCN3CCN(c4cccc(Cl)c4Cl)CC3)cc2N1 [Aripiprazole],1
4,O=C(O)Cc1ccc(-c2ccccc2)cc1 [Felbinac],0
5,COc1ccc(C(=O)c2ccccc2)c(O)c1 [Oxybenzone],0.833
6,C[C@H](N)[C@H](O)c1cccc(O)c1 [Metaraminol bitartrate],0.667
7,CN1CCCCC1CCN1c2ccccc2Sc2ccc([S+](C)[O-])cc21 (stereo unspecified) [Mesoridazine besylate],0.833
8,CCOc1nc2cccc(C(=O)O)c2n1Cc1ccc(-c2ccccc2-c2nnn[nH]2)cc1 [Candesartan],0.917
9,O=C(Nc1ccccc1)OCC(CN1CCCCC1)OC(=O)Nc1ccccc1 (stereo unspecified) [Diperodon hydrochloride],0.818
10,CCCCCCC[N+](CC)(CC)CCCCc1ccc(Cl)cc1 [Clofilium tosylate],0.583
11,Cc1ccc(/C(=C\CN2CCCC2)c2ccccn2)cc1 [Triprolidine hydrochloride],0.917
12,O=C(c1ccc(OCCN2CCCCC2)cc1)c1c(-c2ccc(O)cc2)sc2cc(O)ccc12 [Raloxifene hydrochloride],0.917
13,CN(C)CCOC(c1ccc(Cl)cc1)c1ccccn1 (stereo unspecified) [Carbinoxamine maleate salt],0.9
14,C#C[C@]1(O)CC[C@H]2[C@@H]3CCC4=CC(=O)CC[C@@H]4[C@H]3CC[C@@]21C [Norethindrone],0.909
15,CN1C(C(=O)Nc2ccccn2)=C(O)c2ccccc2S1(=O)=O [Piroxicam],0
16,C[C@@H](O)[C@H]1C(=O)N2C(C(=O)O)=C(S[C@@H]3CN[C@H](C(=O)N(C)C)C3)[C@H](C)[C@H]12 [Meropenem],0.75
17,Cc1cccc(CN2CCN(C(c3ccccc3)c3ccc(Cl)cc3)CC2)c1 (stereo unspecified) [Meclozine dihydrochloride],0.417
18,CCN(CC)CCOC(=O)C(c1ccccc1)c1ccccc1 [Adiphenine hydrochloride],0.917
19,CCOC(=O)C1=C(C)NC(C)=C(C(=O)OC)C1c1cccc(Cl)c1Cl (stereo unspecified) [Felodipine],0
20,COc1ccc(CC2c3cc(OC)c(OC)cc3CC[N+]2(C)CCC(=O)OCCCCCOC(=O)CC[N+]2(C)CCc3cc(OC)c(OC)cc3C2Cc2ccc(OC)c(OC)c2)cc1OC (stereo unspecified) [Atracurium besylate],0.917
21,CC(C)(C)NCC(O)COc1cccc2c1CCC(=O)N2 (stereo unspecified) [Carteolol hydrochloride],0.917
22,CC[N+](CC)(CC)CCOc1cccc(OCC[N+](CC)(CC)CC)c1OCC[N+](CC)(CC)CC [Gallamine triethiodide],0.833
23,CCCCc1oc2ccccc2c1C(=O)c1cc(I)c(OCCN(CC)CC)c(I)c1 [Amiodarone hydrochloride],0.4
24,CN(C)CCCO[C@@H]1[C@H]2OC(C)(C)O[C@H]2O[C@@H]1[C@H](O)CO [Amiprilose hydrochloride],0.667
25,O=C1[C@H](CC[C@H](O)c2ccc(F)cc2)[C@@H](c2ccc(O)cc2)N1c1ccc(F)cc1 [Ezetimibe],0.75
26,Cc1ccc(-c2ncc(Cl)cc2-c2ccc(S(C)(=O)=O)cc2)cn1 [Etoricoxib],0.833
27,COc1ncnc(NS(=O)(=O)c2ccc(N)cc2)c1OC [Sulfadoxine],0.833

# System: Danio rerio Tg(wt1b:EGFP) embryo, pronephros
# Test: pronephric angle neck segment to proximal convoluted tubule (mean of left and right), fold change vs DMSO control; higher = larger pronephric angle
# Settings: 25 µM; exposure: 24-48 hpf
# Outline: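 In HEPES-buffered E3 with 0.003% PTU and 0.5% DMSO, dechorionated Tg(wt1b:EGFP) zebrafish embryos were exposed to 25 μM compound from 24 to 48 hpf at 28.5°C. Pronephroi were then imaged dorsally at 470 nm in 10 z-slices, in 96-well plates filled with agarose. On maximum projections, a Fiji macro turned 16 manually placed reference points into distances and angles, and values more than 2 SD from the feature mean were excluded. Features are fold changes relative to the mean of DMSO-treated embryos from the same day.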
row,SMILES,pronephric angle neck segment
1,Cn1c([N+](=O)[O-])cnc1COC(N)=O [Ronidazole],1.02 ± 0.016
2,COc1ccc(Cl)cc1C(=O)NCCc1ccc(S(=O)(=O)NC(=O)NC2CCCCC2)cc1 [Glibenclamide],0.999 ± 0.047
3,CC1(C)[C@@H](OC(=O)CCC(=O)O)CC[C@]2(C)[C@H]3C(=O)C=C4[C@@H]5C[C@@](C)(C(=O)O)CC[C@]5(C)CC[C@@]4(C)[C@]3(C)CC[C@@H]12 [Carbenoxolone disodium salt],0.9894 ± 0.0072
4,O=C(O)CCC(=O)c1ccc(-c2ccccc2)cc1 [Fenbufen],1.32 ± 0.18
5,CCN[C@H]1C[C@H](C)S(=O)(=O)c2sc(S(N)(=O)=O)cc21 [Dorzolamide hydrochloride],1.024 ± 0.0028
6,O=C(O)CCCC[C@@H]1SC[C@@H]2NC(=O)N[C@@H]21 [Biotin],1.02 ± 0.066
7,CSc1ccc2c(c1)N(CCC1CCCCN1C)c1ccccc1S2 (stereo unspecified) [Thioridazine hydrochloride],0.9994 ± 0.0046
8,COc1ccc(C(=O)NCc2ccc(OCCN(C)C)cc2)cc1OC [Itopride],1.06 ± 0.055
9,OC(Cn1cncn1)(Cn1cncn1)c1ccc(F)cc1F [Fluconazole],0.978 ± 0.021
10,COc1ccc(CN(CCN(C)C)c2ccccn2)cc1 [Pyrilamine maleate],1.03 ± 0.033
11,NCCCCCC(=O)O [Aminocaproic acid],1.02 ± 0.055
12,CC[C@H]1OC(=O)[C@H](C)[C@@H](O[C@H]2C[C@@](C)(OC)[C@@H](O)[C@H](C)O2)[C@H](C)[C@@H](O[C@@H]2O[C@H](C)C[C@H](N(C)C)[C@H]2O)[C@](C)(O)C[C@@H](C)CN(C)[C@H](C)[C@@H](O)[C@]1(C)O [Azithromycin],1.012 ± 0.0055
13,CCC(C)(CN(C)C)OC(=O)c1ccccc1 (stereo unspecified) [Amyleine hydrochloride],0.9967 ± 0.0077
14,CCCOc1cc(N)ccc1C(=O)OCCN(CC)CC [Propoxycaine hydrochloride],1.01 ± 0.023
15,O=C1CCc2ccc(OCCCCN3CCN(c4cccc(Cl)c4Cl)CC3)cc2N1 [Aripiprazole],1.08 ± 0.033
16,O=C(O)Cc1ccc(-c2ccccc2)cc1 [Felbinac],1.73 ± 0.04
17,COc1ccc(C(=O)c2ccccc2)c(O)c1 [Oxybenzone],1.03 ± 0.02
18,C[C@H](N)[C@H](O)c1cccc(O)c1 [Metaraminol bitartrate],0.771 ± 0.017
19,CN1CCCCC1CCN1c2ccccc2Sc2ccc([S+](C)[O-])cc21 (stereo unspecified) [Mesoridazine besylate],1.02 ± 0.033
20,CCOc1nc2cccc(C(=O)O)c2n1Cc1ccc(-c2ccccc2-c2nnn[nH]2)cc1 [Candesartan],1.01 ± 0.019

row,SMILES,pronephric angle neck segment
1,O=C(Nc1ccccc1)OCC(CN1CCCCC1)OC(=O)Nc1ccccc1 (stereo unspecified) [Diperodon hydrochloride],1.04 ± 0.024
2,CCCCCCC[N+](CC)(CC)CCCCc1ccc(Cl)cc1 [Clofilium tosylate],0.9834 ± 0.0086
3,Cc1ccc(/C(=C\CN2CCCC2)c2ccccn2)cc1 [Triprolidine hydrochloride],1.04 ± 0.045
4,O=C(c1ccc(OCCN2CCCCC2)cc1)c1c(-c2ccc(O)cc2)sc2cc(O)ccc12 [Raloxifene hydrochloride],1.01 ± 0.025
5,CN(C)CCOC(c1ccc(Cl)cc1)c1ccccn1 (stereo unspecified) [Carbinoxamine maleate salt],1.01 ± 0.026
6,C#C[C@]1(O)CC[C@H]2[C@@H]3CCC4=CC(=O)CC[C@@H]4[C@H]3CC[C@@]21C [Norethindrone],1 ± 0.022
7,CN1C(C(=O)Nc2ccccn2)=C(O)c2ccccc2S1(=O)=O [Piroxicam],1.78 ± 0.095
8,C[C@@H](O)[C@H]1C(=O)N2C(C(=O)O)=C(S[C@@H]3CN[C@H](C(=O)N(C)C)C3)[C@H](C)[C@H]12 [Meropenem],1.0113 ± 1.4e-05
9,Cc1cccc(CN2CCN(C(c3ccccc3)c3ccc(Cl)cc3)CC2)c1 (stereo unspecified) [Meclozine dihydrochloride],1.03 ± 0.073
10,CCN(CC)CCOC(=O)C(c1ccccc1)c1ccccc1 [Adiphenine hydrochloride],0.98401 ± 0.00017
11,CCOC(=O)C1=C(C)NC(C)=C(C(=O)OC)C1c1cccc(Cl)c1Cl (stereo unspecified) [Felodipine],1.44 ± 0.022
12,COc1ccc(CC2c3cc(OC)c(OC)cc3CC[N+]2(C)CCC(=O)OCCCCCOC(=O)CC[N+]2(C)CCc3cc(OC)c(OC)cc3C2Cc2ccc(OC)c(OC)c2)cc1OC (stereo unspecified) [Atracurium besylate],0.954 ± 0.016
13,CC(C)(C)NCC(O)COc1cccc2c1CCC(=O)N2 (stereo unspecified) [Carteolol hydrochloride],1.01 ± 0.027
14,CC[N+](CC)(CC)CCOc1cccc(OCC[N+](CC)(CC)CC)c1OCC[N+](CC)(CC)CC [Gallamine triethiodide],0.998 ± 0.034
15,CCCCc1oc2ccccc2c1C(=O)c1cc(I)c(OCCN(CC)CC)c(I)c1 [Amiodarone hydrochloride],1.14 ± 0.13
16,CN(C)CCCO[C@@H]1[C@H]2OC(C)(C)O[C@H]2O[C@@H]1[C@H](O)CO [Amiprilose hydrochloride],1 ± 0.02
17,O=C1[C@H](CC[C@H](O)c2ccc(F)cc2)[C@@H](c2ccc(O)cc2)N1c1ccc(F)cc1 [Ezetimibe],0.992 ± 0.059
18,Cc1ccc(-c2ncc(Cl)cc2-c2ccc(S(C)(=O)=O)cc2)cn1 [Etoricoxib],1.04 ± 0.042
19,COc1ncnc(NS(=O)(=O)c2ccc(N)cc2)c1OC [Sulfadoxine],1.02 ± 0.066

# Source: the supplement of paper PMC7366291
